Measurements taken from PubChem BioAssay.
For some of these results: Entries with a potency or affinity are not part of this list. The source made the active and inactive calls. Unless noted, no rule for the calls is given here.

Legend:
[1] = antimalarial activity against Dd2 strain (AID 2302;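 active = growth inhibition above 50% at the single 2 µM test dose, taken to imply half-maximal potency below 2 µM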;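 also: 0% = DMSO untreated growth and 100% = chloroquine plus artemisinin killed control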); settings: P. falciparum Dd2 in RBCs, LDH growth readout, 72 h; at 2 µM; stronger effect = higher value
[2] = HepG2 cytotoxicity, primary screen, cytotoxicity control for P. falciparum antimalarial project, cell-based, ATP luminescence (AID 2303;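 active = inhibition above 50%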;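 also: 0% = DMSO wells and 100% = digitonin-killed cells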); settings: HepG2 viability, 24-48 h, at 10 µM, stronger effect = higher value
[3] = target: L-lactate dehydrogenase (Plasmodium falciparum (isolate CDC / Honduras)) (UniProt Q27743); test: PfLDH activity inhibition – cell lysate, 3D7 strain, counter-screen for P. falciparum growth inhibition project (AID 2304);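 also: 0% = vehicle and 100% = reference inhibitor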; settings: P. falciparum 3D7 crude extract, LDH APAD/NBT absorbance; at 2 µM; stronger effect = higher value
L-lactate dehydrogenase (Plasmodium falciparum (isolate CDC / Honduras)), sequence (Q27743 whole entry, looked up): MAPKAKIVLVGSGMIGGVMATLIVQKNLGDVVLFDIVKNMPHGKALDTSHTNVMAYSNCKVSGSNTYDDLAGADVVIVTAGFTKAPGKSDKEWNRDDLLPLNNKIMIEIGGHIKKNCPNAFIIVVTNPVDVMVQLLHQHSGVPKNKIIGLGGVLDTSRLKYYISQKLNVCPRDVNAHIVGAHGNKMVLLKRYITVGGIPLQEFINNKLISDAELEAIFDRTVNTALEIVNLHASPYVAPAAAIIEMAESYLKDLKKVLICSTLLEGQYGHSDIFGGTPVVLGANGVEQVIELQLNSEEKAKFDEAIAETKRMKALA

[4] = inhibition of 3D7 malaria parasite growth – strain 3D7 (AID 2306);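 also: 0% = DMSO wells and 100% = chloroquine plus artemisinin control wells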; settings: P. falciparum 3D7 erythrocytic growth, LDH absorbance, 72 h; at 2 µM; stronger effect = higher value
[5] = target: Calcium-dependent protein kinase 1 (Plasmodium falciparum (isolate 3D7)) (UniProt P62344); test: PfCDPK1 kinase inhibitors, biochemical, TCAMS library (AID 1159585; cut-off not given, nearly all actives have IC50 up to about 0.98 µM;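 also: inhibitors leave more ATP so luminescence rises with inhibition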); settings: recombinant PfCDPK1, Kinase-Glo ATP depletion luminescence
Calcium-dependent protein kinase 1 (Plasmodium falciparum (isolate 3D7)), sequence (P62344 whole entry, looked up): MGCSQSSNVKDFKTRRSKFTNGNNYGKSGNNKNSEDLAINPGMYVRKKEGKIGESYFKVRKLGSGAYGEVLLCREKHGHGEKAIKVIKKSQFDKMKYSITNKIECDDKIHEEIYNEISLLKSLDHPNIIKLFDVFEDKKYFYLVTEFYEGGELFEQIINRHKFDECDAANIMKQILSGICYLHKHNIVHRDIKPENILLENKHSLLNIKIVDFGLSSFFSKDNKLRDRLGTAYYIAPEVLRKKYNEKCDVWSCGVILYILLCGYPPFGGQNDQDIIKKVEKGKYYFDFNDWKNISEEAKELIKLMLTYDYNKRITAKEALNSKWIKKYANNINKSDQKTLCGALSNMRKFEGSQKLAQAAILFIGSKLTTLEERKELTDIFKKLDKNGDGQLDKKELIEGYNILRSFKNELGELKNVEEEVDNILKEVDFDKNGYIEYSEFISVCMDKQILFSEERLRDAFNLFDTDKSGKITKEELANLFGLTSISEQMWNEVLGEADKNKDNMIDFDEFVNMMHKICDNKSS

[6] = target: Plasmodium falciparum protein kinase 6 (PK6, PF3D7_1337100) (UniProt Q8IDW1); test: PfPK6 kinase inhibitors, biochemical, TCAMS library (AID 1159586); settings: recombinant PfPK6, Kinase-Glo ATP depletion luminescence
Plasmodium falciparum protein kinase 6 (PK6, PF3D7_1337100), sequence (Q8IDW1 1-305): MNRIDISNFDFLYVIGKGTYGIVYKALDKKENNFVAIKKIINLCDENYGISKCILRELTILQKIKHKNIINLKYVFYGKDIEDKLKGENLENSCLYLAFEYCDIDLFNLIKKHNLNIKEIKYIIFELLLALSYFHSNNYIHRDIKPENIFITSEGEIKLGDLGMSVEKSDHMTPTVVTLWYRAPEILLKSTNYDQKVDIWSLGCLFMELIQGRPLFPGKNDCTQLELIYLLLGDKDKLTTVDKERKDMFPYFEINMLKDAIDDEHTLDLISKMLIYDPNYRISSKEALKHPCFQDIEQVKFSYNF

[7] = target: Protein kinase 7 (PK7), Plasmodium falciparum 3D7 (PF3D7_0213400) (UniProt Q7YTF7); test: inhibition of Plasmodium PK7 catalytic activity – biochemical, TCAMS antimalarial set, Kinase-Glo luminescence (AID 1159587); settings: recombinant PfPK7, Kinase-Glo ATP depletion luminescence
Protein kinase 7 (PK7), Plasmodium falciparum 3D7 (PF3D7_0213400), sequence (Q7YTF7 1-343): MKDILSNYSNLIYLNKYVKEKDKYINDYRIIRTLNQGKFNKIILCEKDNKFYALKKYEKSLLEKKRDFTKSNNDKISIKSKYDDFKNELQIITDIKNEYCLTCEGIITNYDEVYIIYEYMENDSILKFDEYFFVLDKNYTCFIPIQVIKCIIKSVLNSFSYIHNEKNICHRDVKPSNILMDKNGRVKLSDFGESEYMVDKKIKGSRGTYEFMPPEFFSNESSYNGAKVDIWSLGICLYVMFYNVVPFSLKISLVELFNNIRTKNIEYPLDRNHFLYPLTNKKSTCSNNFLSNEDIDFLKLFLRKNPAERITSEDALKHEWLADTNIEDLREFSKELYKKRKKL

[8] = target: Calcium-dependent protein kinase 4 (Plasmodium falciparum (isolate 3D7)) (UniProt Q8IBS5); test: PfCDPK4 kinase inhibitors, biochemical, TCAMS library (AID 1159588; cut-off not given, nearly all actives have IC50 up to about 0.91 µM); settings: recombinant PfCDPK4, Kinase-Glo ATP depletion luminescence
Calcium-dependent protein kinase 4 (Plasmodium falciparum (isolate 3D7)), sequence (Q8IBS5 whole entry, looked up): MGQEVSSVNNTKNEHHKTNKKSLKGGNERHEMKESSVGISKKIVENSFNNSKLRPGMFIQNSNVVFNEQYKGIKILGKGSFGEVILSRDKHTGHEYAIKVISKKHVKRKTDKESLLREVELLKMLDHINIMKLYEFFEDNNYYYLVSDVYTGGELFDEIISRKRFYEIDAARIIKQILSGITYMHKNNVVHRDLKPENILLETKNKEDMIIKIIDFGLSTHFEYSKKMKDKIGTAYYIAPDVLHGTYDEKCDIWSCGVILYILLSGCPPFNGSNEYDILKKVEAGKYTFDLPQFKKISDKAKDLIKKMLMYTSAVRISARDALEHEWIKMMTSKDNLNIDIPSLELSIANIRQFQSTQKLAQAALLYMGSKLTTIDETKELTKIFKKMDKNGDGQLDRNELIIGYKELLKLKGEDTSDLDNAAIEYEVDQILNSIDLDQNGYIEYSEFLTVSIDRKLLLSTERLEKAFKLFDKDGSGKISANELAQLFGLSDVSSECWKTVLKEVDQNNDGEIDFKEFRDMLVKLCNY

SMILES: CCC1CN(S(=O)(=O)c2ccc3c(c2)NC(=O)CC(=O)N3)c2cc(Cl)ccc2O1 (stereo not given)
- growth inhibition [1]: 65% (active)
- inhibition [2]: -9% (inactive)
- inhibition [3]: -5% (inactive)
- growth inhibition [4]: 99% (active)
- outcome [5]: inactive
- outcome [6]: inactive
- outcome [7]: inactive
- outcome [8]: inactive

SMILES: Cc1ccc2nc3sc(C(=O)NCCCN4CCC(N5CCCCC5)CC4)cc3cc2c1
- growth inhibition [1]: 71% (active)
- inhibition [2]: 11% (inactive)
- inhibition [3]: -5% (inactive)
- growth inhibition [4]: 103% (active)
- outcome [5]: inactive
- outcome [6]: inactive
- outcome [7]: inactive
- outcome [8]: inactive

SMILES: CCn1ccc2c3c(N)nc(N)nc3ccc21
- growth inhibition [1]: 2% (inactive)
- inhibition [2]: 61% (active)
- inhibition [3]: 6% (inactive)
- growth inhibition [4]: 99% (active)
- outcome [5]: inactive
- outcome [6]: inactive
- outcome [7]: inactive
- outcome [8]: inactive

SMILES: CC1(C)Cc2c([nH]c3ccccc23)C(CCCCCCCCC2=NC(C)(C)Cc3c2[nH]c2ccccc32)=N1
- growth inhibition [1]: 88% (active)
- inhibition [2]: 100% (active)
- inhibition [3]: -1% (inactive)
- growth inhibition [4]: 99% (active)
- outcome [5]: inactive
- outcome [6]: inactive
- outcome [7]: inactive
- outcome [8]: inactive

SMILES: O=C(NCCCCN1CCC(c2ccc3c(c2OCCO)CCCC3)CC1)c1ccc2oc(-c3ccc(C(F)(F)F)cc3)cc2c1
- growth inhibition [1]: 56% (active)
- inhibition [2]: 54% (active)
- inhibition [3]: 4% (inactive)
- growth inhibition [4]: 93% (active)
- outcome [5]: inactive
- outcome [6]: inactive
- outcome [7]: inactive
- outcome [8]: inactive
